# Bioassay records from PubChem BioAssay.
# CCHF vOTU inh-1: CCHFV vOTU protease inhibition | inhibition, % at 11.5 µM | Pep-AMC fluorescence | hit rate 0.55% among 370,000; note: 0% = vehicle wells with enzyme and 100% = no enzyme wells
# RecA intein inh: inhibitors of M. tuberculosis RecA intein splicing; P9WHJ3; hit rate 0.75% among 290,000; inhibition, % (concentration not given with the values); cell-free RecA intein splicing, fluorescence; in the data active = inhibition above about 30%;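 note: 0% = vehicle wells and 100% = reference inhibitor control wells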
# GDH-TPI inh: GDH-TPI coupled enzyme inhibition counter-screen | GDH-TPI coupled enzyme counterscreen, NADH absorbance | inhibition, % at 4.8 µM | hit rate 1.2% among 360,000 | AID 588335;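 note: 0% = DMSO wells and 100% = wells lacking the enzyme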
# Mtb FBA inh: inhibitors of M. tuberculosis fructose-bisphosphate aldolase; P9WQA3; purified M. tuberculosis FBA, fluorescence read-out; inhibition, % at 1 µM; hit rate 2.3% among 360,000; AID 588726; in the data active = inhibition above about 27%;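 note: 0% = vehicle and 100% = reference inhibitor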
# Target sequence (P9WQA3 whole entry, looked up): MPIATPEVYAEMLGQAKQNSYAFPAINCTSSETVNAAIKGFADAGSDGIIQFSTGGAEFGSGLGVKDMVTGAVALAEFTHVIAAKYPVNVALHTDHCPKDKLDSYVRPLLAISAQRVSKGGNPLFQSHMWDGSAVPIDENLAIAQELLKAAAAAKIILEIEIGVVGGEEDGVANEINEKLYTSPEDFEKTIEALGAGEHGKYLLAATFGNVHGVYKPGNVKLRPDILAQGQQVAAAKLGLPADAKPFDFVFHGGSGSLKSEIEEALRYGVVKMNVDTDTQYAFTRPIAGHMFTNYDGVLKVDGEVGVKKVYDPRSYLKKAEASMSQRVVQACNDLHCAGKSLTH
# CCHF vOTU inh-2: confirmation of CCHF virus vOTU protease inhibitors. inhibition, % at 11.5 µM. shares compounds with CCHF vOTU inh-1. hit rate 17% among 1,900. Recombinant CCHFV vOTU, Pep-AMC fluorescence. AID 686976
# Numbers without * were called inactive; · = no result shown. The list is not random: actives were taken first. Their share in the collection is about 4.2%. Cut-off read from the data, not from the text of the source, unless noted: active = inhibition above about 30%; inactive = the rest.
SMILES,CCHF vOTU inh-1,RecA intein inh,GDH-TPI inh,Mtb FBA inh,CCHF vOTU inh-2
Cc1ccc(CNC(=O)Cc2cccs2)cc1,4.3,0.8,12.7,2.5,·
CC(NC1=CC(=O)c2cccnc2C1=O)C(O)c1ccccc1 (stereo not given),101.2*,·,19.0,-1.9,94.0*
O=C(COC(=O)c1n[nH]c2ccccc12)NCCc1ccccc1,6.8,·,10.8,6.3,·
COc1cc(/C=C2/C(=O)NN(c3ccc(Cl)c(Cl)c3)C2=O)cc([N+](=O)[O-])c1O,37.8*,3.8,22.3,-12.0,-10.2
CN(C)c1ccc(-c2n[nH]c(=S)n2-c2ccccc2)cc1,-5.2,-1.4,3.1,23.0,·
Cn1cccc1CC(=O)NN=Cc1cccc(F)c1,2.5,·,·,·,·
Cc1ccc(C(C)C)c(OCC(=O)N2CCN(c3ncccn3)CC2)c1,13.4,·,-2.2,1.8,·
C[C@@H]1CN([C@@H](C)CO)C(=O)CCCn2nncc2CO[C@@H]1CN(C)C(=O)Nc1ccc2c(c1)OCO2,15.2,·,1.9,2.3,·
C=CCn1c(SCC(=O)OC(C)C)nnc1-c1ccc(C)cc1,-5.9,·,·,·,·
O=C1C2CCCN2C(c2cccs2)N1c1ccc(Cl)cc1 (stereo not given),31.2*,-1.4,8.0,-0.6,-11.2
O=C(Nc1ccc(S(=O)(=O)Nc2nccs2)cc1)/C(=C/c1ccccc1Cl)NC(=O)c1ccccc1,32.4*,9.6,0.0,0.5,-15.6
CC1(C)CC(=O)C(C=Nc2ccc(N)cc2)=C(O)C1,63.5*,-6.9,3.8,-4.8,-8.1
COc1ccc(C(=O)NCCNc2nc3cc(C)cc(C)c3cc2C#N)cc1,-0.3,·,·,·,·
Cc1cccc(C)c1NC(=O)COc1ccc2c(C)c(Cc3ccccc3)c(=O)oc2c1C,9.7,0.2,0.0,1.2,·
O=c1[nH]c(=S)[nH]c(O)c1N=Nc1ccc(S(=O)(=O)N2CCOCC2)cc1,9.8,-2.6,8.2,-23.6,·
C=CC[C@H](CC(=O)N(CCO)Cc1ccccc1)C(=O)N[C@H](COC(=O)[C@@H](CC=C)Cc1ccc(F)cc1)Cc1c[nH]c2ccccc12,31.0*,·,-6.3,1.8,7.1
CCN(CC)C(=O)[C@H]1C[C@H](CC(=O)NCc2cccc(C(F)(F)F)c2)C(=O)N2CCc3c([nH]c4ccc(Cl)cc34)[C@]12C,31.6*,·,8.2,0.7,-3.4
O=C(O)c1cc(N2N=C(C(F)(F)F)/C(=C/C=C/c3ccco3)C2=O)ccc1Cl,63.4*,·,4.8,-9.0,44.0*
CC(C)NC(=O)C(=O)Nc1cc2c3c(c1)C(C)C(=O)N3CCC2 (stereo not given),-2.9,2.0,-10.3,-5.5,·
CC(C)(C)c1cc(=O)n(-c2ccccc2)[nH]1,76.8*,·,1.1,-1.8,-7.4
CCN(CC)S(=O)(=O)c1ccc(N2CCCC2)c(NC(=O)Cc2cc(OC)c(OC)c(OC)c2)c1,18.8,3.7,1.1,-2.0,·
Cc1ccc(S(=O)(=O)/N=C2/NC(=O)/C(=C/c3cc([N+](=O)[O-])ccc3O)S2)cc1,42.5*,-3.3,8.8,-18.9,10.7
CCCCc1c(-c2ccccc2F)ncn1CCc1ccccc1OC,36.5*,·,·,·,7.5
CC(=O)Nc1nc2c(F)cccc2s1,-7.7,0.9,4.8,1.4,·
COn1c(C)c(C(C)=O)c2c3nonc3ccc21,31.4*,-26.0,6.6,5.7,-2.6
SMILES,CCHF vOTU inh-1,RecA intein inh,GDH-TPI inh,Mtb FBA inh,CCHF vOTU inh-2
N#CCCN(C(=O)COC(=O)CCNS(=O)(=O)c1ccccc1)c1ccccc1,58.5*,·,1.4,3.7,3.2
O=C1N/C(=N/N=C/c2ccccc2O)SC1Cc1ccc(F)cc1 (stereo not given),-3.0,-1.6,26.6,2.1,·
C=CCC[C@@H](Cc1ccc(F)cc1)C(=O)OC[C@@H](NC(=O)[C@@H](CC=C)CC(=O)N(CCO)Cc1ccccc1)c1ccccc1,34.5*,·,0.9,-2.5,4.0
COc1ccc(C(=O)NCCCNC(=O)c2ccccn2)cc1,13.1,-0.9,-4.5,2.2,·
COCCn1c(SCC(=O)NCC2CCCO2)nc2c(c1=O)SC(C)C2 (stereo not given),31.8*,1.1,19.2,-0.8,-10.2
CCCCNC(=O)C1(C)CCN1C(=O)c1ccc2sccc2c1 (stereo not given),3.1,·,3.5,-1.8,·
O=C(OCC(=O)N1CCc2ccccc21)c1ccc([N+](=O)[O-])o1,40.3*,·,13.7,-1.0,-5.7
N#Cc1cnn(-c2nc(SCc3ccccc3)nc3sc4c(c23)CCCC4)c1N,12.6,1.4,1.8,0.2,·
CC(C)(C)NC(=O)c1ccc2nccnc2c1,-2.5,0.8,17.9,-3.9,·
CN1CCSc2ccc(C(=O)Nc3cccc(F)c3)cc21,-25.1,-2.7,13.0,21.3,·
O=c1ccc2cc3c([nH]c4ccc(Br)cc43)oc-2c1O,31.7*,19.5,6.0,-11.2,9.2
O=C(CCc1ccc(S(=O)(=O)N2CCOCC2)cc1)Nc1ccc(F)c(F)c1F,34.7*,·,-2.2,-1.9,-15.5
Cn1cc(CCC(=O)NCCCc2ccccc2)c2ccccc21,-4.9,-1.9,-2.0,4.5,·
O=C(c1ccc(C(F)(F)F)cc1)N1CCC(=O)N([C@H](COCc2ccc(Cl)cc2)Cc2ccccc2)CC1,32.0*,·,·,·,6.8
O=C(COC(=O)c1ccc(O)cc1)Nc1ccc(Cl)cc1,-17.4,3.8,·,·,·
COC(=O)C1C(O)=C(C=Nc2ccc(N)cc2)C(=O)CC1(C)C (stereo not given),40.1*,-6.4,13.2,1.4,-4.3
CC(C)(C)c1ccc(/C=N/Nc2cccc(C(=O)O)c2)cc1,-2.6,-1.4,2.1,-2.2,·
CCn1c(SC(C)C(=O)NCC2CCCO2)nc2ccccc21 (stereo not given),2.8,·,-2.5,0.5,·
Cc1no[n+]([O-])c1COc1cccc(/C=N/Nc2nncn2N)c1,109.2*,2.7,-2.6,-6.5,-14.4
CC(=O)/C(N=Nc1ccc(C(=O)O)cc1)=C(\C)O,9.9,4.4,14.8,-5.5,·
COc1ccc(C(=O)NC(=S)Nc2cccc3cc(O)ccc23)cc1OC,31.4*,0.5,17.5,3.9,-10.7
Cc1cc(C)c2sc(NC(=O)C3=COCCO3)nc2c1,0.6,-6.0,-3.5,0.3,·
COc1ccc(C(=O)NC(=S)NCc2ccco2)cc1,-1.9,-0.5,1.1,-2.8,·
Cc1[nH]c(-c2ccc(F)cc2)cc1C(=O)N1CCN(c2cccc(Cl)c2)CC1,-6.9,9.4,1.3,0.9,·
CCN1CCN(C2=C(NS(=O)(=O)c3ccccc3)C(=O)c3ccccc3C2=O)CC1,46.1*,3.6,13.0,4.5,14.5
